Here are results for 24 molecules from PubChem BioAssay AID1259415 (National Center for Advancing Translational Sciences (NCATS), 2018).

In all, about 410,000 compounds went through this assay and about 18,000 (4.4%) were called active. Roughly 7% stayed inconclusive and do not appear here. The sample as a whole holds a higher share of actives than the screen did. Unmarked numbers belong to inactive results. Cut-off read from the data, not from the text of the source: active = activity change below about -60%; inconclusive = no clear call, values can overlap the other calls; inactive = above about -39%.
% is set by controls: 0 for no effect and ±100 for the full control effect.

The test can be described thus: qHTS Assay for inhibitors of the human cytomegalovirus (HCMV). As to conditions: HFF cells, HCMV-luciferase reporter, 72 h; at 57.5 µM; active compounds read low. A digest of the protocol: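 Two compound doses tested in HFFs infected with HCMV-luciferase, MOI 1 PFU/cell, 72 h at 37C. Lysate luminescence read with OneGlo; data normalized against buffer-only and 10uM Salinomycin inhibitor controls.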
In the case of `O=C(CCS(=O)(=O)c1cc(Br)cc2c1N(C(=O)C1CC1)CC2)Nc1ccc(C(F)(F)F)cc1`, the activity change, negative = inhibition was 1.29%.
For the molecule `COc1ccccc1Cc1c(-c2ccc(Cl)cc2)nc2c3ccccc3ccn12`, the activity change, negative = inhibition is 22.4%.
In the case of `COc1ccccc1-c1ccc([C@@H]2C[C@H]3[C@H](CON3C)CN2S(=O)(=O)c2cc(Cl)cc(Cl)c2)cc1` it was 8.41%; in that of `COc1ccc(-c2nc(CN3CCC(C(=O)NCc4ccccc4)CC3)c(C)o2)cc1OC`, 1.58%; in that of `CCOC(=O)c1cccc(NC(=O)C2CCCN(S(=O)(=O)c3cnc[nH]3)C2)c1` (centres undefined), -78.2% (active).
As to `COc1cc(OC)cc(-c2nc3nc(C)c(CCC(=O)Nc4ccc(C)cc4)c(C)n3n2)c1`, the activity change, negative = inhibition was 22.9%.
As to `Cc1cccc(NC(=O)Cn2nc(-c3ccc(Cl)cc3)c3ccccc3c2=O)c1`, the activity change, negative = inhibition was -6.04%.
In the case of `C=CCn1c(O)c(/C=N/N2CCOCC2)c(=O)[nH]c1=S` it was -8.35%; in that of `COc1ccc(OC)c(-c2noc(N3CCN(c4cc(Cl)ccc4C)CC3)n2)c1`, -0.0922%.
With `COc1ccc(S(=O)(=O)N2CCOCC2)cc1NC(=O)CSc1nnc(NC2CC2)s1`, the activity change, negative = inhibition is 18.1%.
Consider `CC1=C(C(=O)OCc2ccc(C)cc2)C(c2c(Cl)cccc2Cl)CC(=O)N1` (centres undefined), for which the activity change, negative = inhibition was -18.7%.
The value for `CCc1ccc(S(=O)(=O)n2ccnc2)cc1` was -4.04%; that for `O=C(Nc1cccn(Cc2c(Cl)cccc2Cl)c1=O)c1ccc(Cl)cc1` was -83.3% (active).
In the case of `CCOC(=O)c1ccccc1NC(=O)c1nn(-c2ccc(OC)c(Cl)c2)c(=O)c2c1c1ccccc1n2C` it was 11.6%; in that of `CCOC(=O)CNC(=O)N1Cc2cc(N3CCCCC3)ccc2-n2nncc2C1`, -62.1% (active); in that of `CCOc1ccc(CCN2C(=O)C(=O)N([C@@H](CC(C)C)CN3CCC[C@H]3CN3C(=O)C(=O)NC[C@@H]3Cc3ccccc3)C[C@@H]2CC(C)C)cc1`, -7.85%.
For `COc1ccc(NS(=O)(=O)c2cc(NC(=O)CC(=O)c3ccc([N+](=O)[O-])cc3)ccc2C)cc1`, the activity change, negative = inhibition was -28.9%.
In the case of `O=c1c2ccccc2nc(-c2ccccc2)n1-c1ccccn1` it was -62.3% (active); in that of `COC(=O)c1ccccc1NC(=O)c1cnn(-c2ccc(F)cc2)c1-n1cccc1`, -4.4%; in that of `COc1ccc(F)cc1C(=O)COC(=O)c1n[nH]c(=O)c2ccccc12`, 49.5%.
With `CC(C)C[C@H]1CN([C@@H](Cc2ccccc2)CN2CCC[C@@H]2CN2C(=O)C(=O)NC[C@@H]2Cc2ccc(O)cc2)C(=O)C(=O)N1CCc1ccccc1`, the activity change, negative = inhibition is -26.7%.
On to `CCOc1ccc(CNCc2c(C(=O)O)c(C)n(Cc3cccc(OC)c3)c2C)cc1OC`, for which the activity change, negative = inhibition was -14.2%.
The value for `CCCCCn1c(=O)[nH]c2cc(C(=O)NCCCN3CCCCC3C)ccc2c1=O` (centres undefined) was -19.8%; that for `COc1ccc(Cn2c(=O)n(-c3ccccc3C)c(=O)c3c4c(sc32)CN(C(C)=O)CC4)cc1` was 3.89%.
